High-throughput results from PubChem BioAssay.
An excerpt weighted towards active compounds, which were near 17% of everything screened.
TGFb SMAD3 inh: qHTS for Inhibitors of TGF-b. HepG2 CAGA-GFP TGF-b/SMAD3 reporter, GFP fluorescence, 18 h; TGF-beta stimulated, 500 pg/mL final. Potency, µM (highest dose often 46.1 µM), most hits filed as inhibitors. 410,000 compounds, 1.2% hits. AID 588855, 2011; also: nearly all actives have a fitted effect of over 65% in size
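Using HEPG2 CAGA-GFP reporter cells at 1000 cells/well, we pinned test compounds, stimulated with recombinant TGF-beta (500 pg/mL final) and measured total well GFP after 18 h.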
HT1080NT lethal: qHTS for induction of synthetic lethality in tumor cells producing 2HG: qHTS for the HT-1080-NT fibrosarcoma cell line. HT-1080-NT fibrosarcoma viability, CellTiter-Glo ATP luminescence, 48 h. Potency, µM (top dose mostly 46.1 µM), most hits filed as cytotoxic. 360,000 compounds, 1.6% hits;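 also: NT is the 2HG producing partner of a matched IDH1 knockdown line; nearly all actives have a fitted effect of over 55% in size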
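HT-1080-NT fibrosarcoma cells (2HG-overproducing), 750 cells/well in RPMI with 5% FBS, dosed after 2 h and incubated 48 h at 37C. CellTiter-Glo luminescence normalized to DMSO and no-cell wells; concentration-response curves fitted and classed.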
HepG2 tox: qHTS for Inhibitors of TGF-b: Cytotox Counterscreen. HepG2 CAGA-GFP viability, ATP luminescence, 18 h. Potency, µM (series often up to 46.1 µM), hits mostly cytotoxic. 410,000 compounds, 0.76% hits
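HepG2 CAGA-GFP cells (1000/well, DMEM with 1% FBS) received compound, then TGF-beta at 500 pg/mL final, and were incubated 18 hours at 37 degrees C. Viability was read by CellTiter-Glo luminescence. Media-only wells were set as complete cell-killing and DMSO as no toxicity.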
TDP1 cell noCPT: qHTS for Inhibitors of human tyrosyl-DNA phosphodiesterase 1 (TDP1): qHTS in cells in absence of CPT | DT40 Tdp1-/- hTDP1 cells, no CPT, ATP luminescence, 48 h | AID 686978, 2013 | 420,000 compounds, 15% hits | Potency, µM (top dose mostly 46.2 µM), hits mostly inhibitors; also: nearly all actives have a fitted effect of over 55% in size
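Chicken DT40 Tdp1-/- cells stably complemented with human TDP1 were seeded at 400 cells/well with DMSO in place of 20 nM camptothecin. After compound pinning, cells grew at least 48 hr at 37 °C; viability read by CellTiter-Glo luminescence.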
HT1080 IDH1KD tx: qHTS for induction of synthetic lethality in tumor cells producing 2HG: qHTS for the HT-1080-IDH1KD cell line; HT-1080 IDH1 knockdown viability, ATP luminescence, 48 h; Potency, µM (series often up to 46.1 µM), usual class: cytotoxic; 360,000 compounds, 2% hits; AID 686971, 2013
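Luminescent ATP read-out (CellTiter-Glo, 10 min at room temperature) after 48 h compound exposure at 37 °C gave viability of IDH1-knockdown HT-1080 cells. Activity was normalised to DMSO and cell-free wells, then fitted as concentration-response curves.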
DT40 TDP1 CPT: qHTS for Inhibitors of human tyrosyl-DNA phosphodiesterase 1 (TDP1): qHTS in cells in presence of CPT. chicken DT40 Tdp1-/-;hTDP1 cells + 20 nM CPT, ATP luminescence, 48 h. Potency, µM (doses to about 46.2 µM), most hits filed as inhibitors. 420,000 compounds, 12% hits. AID 686979, 2013; also: nearly all actives have a fitted effect of over 55% in size
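Cell growth measured by CellTiter-Glo luminescence after a minimum 48 h, 37 C compound exposure with 20 nM CPT in Tdp1-knockout DT40 cells stably expressing hTDP1, seeded 400/well; qHTS titration format.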
Each line names hits and unclear results; the compound was inactive in the other large screens; ! = a repeat was not active. Calls follow the shape of the dose curve; as a rule, active = well fitted curve in the direction sought with a large enough effect; inconclusive = small, poorly fitted or top-dose-only effect, or another doubt; inactive = no such curve, though single readings can be large; an effect the other way counts as inactive or inconclusive.

COc1ccc(/C=N/N2CCOCC2)cc1COc1ccc(Cl)cc1	TDP1 cell noCPT inconclusive, DT40 TDP1 CPT inconclusive
O=C(Nc1ccccc1Cl)C1CCCN(S(=O)(=O)c2cccc3cccnc23)C1 (configuration not stated)	TDP1 cell noCPT inconclusive, DT40 TDP1 CPT inconclusive
CCc1cc(Cl)c(OC)c(C(=O)NC[C@@H]2CCCN2CC)c1O	HT1080NT lethal inconclusive, TDP1 cell noCPT 26µM, HT1080 IDH1KD tx inconclusive, DT40 TDP1 CPT inconclusive
Cc1csc(=O)n1CC(=O)Nc1ccc(Cl)c(Cl)c1	none
Cc1cc2oc(C(=O)Nc3ccc(S(=O)(=O)N4CCC(C)CC4)cc3)cc(=O)c2cc1C	none (no result: HT1080NT lethal, HT1080 IDH1KD tx)
NC(=O)CSc1nnc(-c2cccs2)n1Cc1ccco1	none
COc1ccc(CNC(=O)Cn2c(=O)cc(-c3ccccc3)c3c(C)nn(C)c32)cc1	none (no result: HT1080NT lethal, HT1080 IDH1KD tx)
Cc1ccc(C(=O)CSc2nnc(-c3ccccc3)n2-c2ccccc2)o1	TDP1 cell noCPT 10µM, DT40 TDP1 CPT 11µM
COc1cccc(/C=N\NC(=O)Cn2nnc3ccccc32)c1O	HT1080NT lethal inconclusive, TDP1 cell noCPT 2.9µM, HT1080 IDH1KD tx inconclusive, DT40 TDP1 CPT 3.7µM
COc1cc(-c2c(-c3cc(OC)c(OC)c(OC)c3)noc2C)ccc1F	TGFb SMAD3 inh inconclusive, HT1080NT lethal 0.13µM, TDP1 cell noCPT 0.0073µM, HT1080 IDH1KD tx 0.33µM, DT40 TDP1 CPT 0.092µM
Cc1ccc(/C=C/C(=O)NC2CCCCCCC2)o1	TGFb SMAD3 inh inconclusive, TDP1 cell noCPT 3.7µM, HT1080 IDH1KD tx inconclusive, DT40 TDP1 CPT 2.6µM
O=C(OCc1ccccc1)N1C=CC2CC1c1c(Cl)cccc12 (configuration not stated)	TDP1 cell noCPT inconclusive, DT40 TDP1 CPT inconclusive
Cc1ccc2oc3c(c(=O)c2c1)C(c1ccccc1F)N(CCCN(C)C)C3=O (configuration not stated)	none (no result: HT1080NT lethal, HT1080 IDH1KD tx)
COc1cc(NC(=O)CNC(c2ccccc2)c2ccccc2)cc(OC)c1OC	TGFb SMAD3 inh inconclusive, TDP1 cell noCPT 21µM, DT40 TDP1 CPT 26µM
O=C(NCc1ccco1)c1cc2nc(-c3ccc4c(c3)OCO4)cc(C(F)(F)F)n2n1	TDP1 cell noCPT 18µM, DT40 TDP1 CPT inconclusive
COCCn1c(-c2ccc(OC)cc2)c(-c2ccc(OC)cc2)oc1=O	DT40 TDP1 CPT inconclusive
CCCSc1cc(NCCOC(=O)CCC)c([N+](=O)[O-])c2nonc12	TGFb SMAD3 inh inconclusive, TDP1 cell noCPT 4.6µM, HT1080 IDH1KD tx inconclusive, DT40 TDP1 CPT 2.6µM
COc1cc(/C=C/C(=O)OCC(=O)Nc2c(C)n(C)n(-c3ccccc3)c2=O)cc(OC)c1OC	none
CC(C)NC(=O)C1(C)CN(S(C)(=O)=O)CC(=O)N1CCc1ccc(O)cc1 (configuration not stated)	none (no result: TGFb SMAD3 inh, HepG2 tox)
O=C1[C@H]2[C@@H](c3ccccc3)N[C@]3(CCCN(Cc4ccc(Br)cc4)C3=O)[C@H]2C(=O)N1Cc1ccccc1	TDP1 cell noCPT 23µM, DT40 TDP1 CPT inconclusive
O=S(=O)(c1ccccc1)N1CN(c2ccc(F)cc2F)c2nc3ccccc3nc21	TDP1 cell noCPT 26µM, DT40 TDP1 CPT inconclusive
Cc1cccc(N2CCN(C(=O)c3ccncc3)CC2)c1C	HT1080NT lethal 9.2µM, TDP1 cell noCPT 21µM, HT1080 IDH1KD tx 13µM, DT40 TDP1 CPT 21µM
O[C@@H]1CN(Cc2ccc(-n3cccn3)cc2)CC[C@H]1N1CCN(c2ccccc2F)CC1	TGFb SMAD3 inh inconclusive, HT1080NT lethal inconclusive, TDP1 cell noCPT 3.66µM, DT40 TDP1 CPT 13µM
Cc1nn(C)c(Oc2ccccc2)c1CCNS(=O)(=O)c1ccc(Cl)cc1	TDP1 cell noCPT 16µM, HT1080 IDH1KD tx inconclusive, DT40 TDP1 CPT 16µM
Cc1c(-c2nsc(NC(=O)c3cccs3)n2)nnn1-c1ccc(Br)cc1	TDP1 cell noCPT inconclusive, DT40 TDP1 CPT inconclusive (no result: HT1080NT lethal, HT1080 IDH1KD tx)
Cn1c(CCCNC(=O)c2ccco2)nc2ccccc21	none
COc1ccc(N2CCN(C(=O)c3ccc(S(=O)(=O)NCc4ccco4)cc3)CC2)cc1	none
Cc1ccc(NCC(=O)N/N=C\c2cccc(O)c2)cc1	none
CCN(CC)C(=O)c1nc(-c2cccc3ccccc23)no1	TDP1 cell noCPT 16.4µM, DT40 TDP1 CPT inconclusive
COc1ccccc1NC(=O)c1ccc(S(=O)(=O)N(C)c2ccccc2OC)cc1	TDP1 cell noCPT inconclusive, DT40 TDP1 CPT inconclusive
COC(=O)c1cc(C(=O)OCC(=O)Nc2ccc(N3CCOCC3)cc2)cc([N+](=O)[O-])c1	none
CC1(C)c2ccccc2-n2c1cc1oc(=O)cc(O)c1c2=O	TDP1 cell noCPT 21µM, DT40 TDP1 CPT inconclusive
Oc1ccc(N=Nc2ccccc2C(F)(F)F)c2cccnc12	TDP1 cell noCPT 1µM, HT1080 IDH1KD tx inconclusive, DT40 TDP1 CPT 0.82µM
COc1cc(/C=C(/C#N)C(=O)Nc2ccc(Cl)cc2)ccc1Oc1nc(Cl)ncc1F	DT40 TDP1 CPT 9.2µM
CNC[C@@H](C)NC[C@@H](Cc1ccccc1)NCCc1ccccc1	HT1080NT lethal inconclusive, TDP1 cell noCPT 4.6µM, DT40 TDP1 CPT 8.2µM
Cc1cc(Cl)c(OCCOCCN2CCCC(C)C2)c(Br)c1 (configuration not stated)	HT1080NT lethal 18µM, TDP1 cell noCPT 16µM, HT1080 IDH1KD tx inconclusive, DT40 TDP1 CPT 29µM
CCCC(=O)OCCNc1cc(SCc2ccco2)c2nonc2c1[N+](=O)[O-]	HT1080NT lethal inconclusive, TDP1 cell noCPT inconclusive, HT1080 IDH1KD tx 23µM, DT40 TDP1 CPT inconclusive
